The results in this text go back to PubChem BioAssay (EPA / NIEHS).

The structures appear in SMILES notation. Activity calls are given as the source filed them. The calls were made as follows: active = hit-call score of the fitted dose curve at least 0.9, where 1 is the maximum; inconclusive = response in the unintended direction; inactive = score below 0.9.

Chain of Peroxisome proliferator-activated receptor gamma (Homo sapiens) (P37231 whole entry, looked up, the tested form may be a part): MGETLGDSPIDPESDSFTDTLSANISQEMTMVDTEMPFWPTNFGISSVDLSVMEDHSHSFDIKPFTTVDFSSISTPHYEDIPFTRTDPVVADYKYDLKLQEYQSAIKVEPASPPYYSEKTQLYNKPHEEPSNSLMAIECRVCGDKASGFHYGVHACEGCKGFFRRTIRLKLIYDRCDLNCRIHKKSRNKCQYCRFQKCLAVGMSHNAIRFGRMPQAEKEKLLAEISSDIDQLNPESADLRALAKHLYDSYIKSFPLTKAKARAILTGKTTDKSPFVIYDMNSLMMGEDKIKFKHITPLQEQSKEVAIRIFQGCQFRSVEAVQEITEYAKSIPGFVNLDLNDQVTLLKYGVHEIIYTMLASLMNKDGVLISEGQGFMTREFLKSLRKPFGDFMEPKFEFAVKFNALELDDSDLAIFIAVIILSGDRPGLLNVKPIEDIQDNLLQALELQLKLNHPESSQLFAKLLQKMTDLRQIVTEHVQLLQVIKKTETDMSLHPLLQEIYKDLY

The assay concerns the target Peroxisome proliferator-activated receptor gamma (Homo sapiens) (UniProt P37231). As to the kind of experiment: OT_PPARg_PPARgSRC1_1440: Odyssey Thera (OT) 24-hour Protein-Complementation Assay for Peroxisome Proliferator-activated Receptor Gamma/ SRC-1 Co-activator (AID 2283388). The essentials: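 HEK293T transiently transfected with PPARg/SRC-1 split-Venus YFP fusions 48 h before dosing, then treated 24 h at 37C. Fixed cells imaged; nuclear/cytoplasmic 488 nm fluorescence ratio, gain of signal versus DMSO.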
As for `CSC1=N[C@@](C)(c2ccccc2)C(=O)N1Nc1ccccc1`, the outcome was inactive. For `CCOP(=S)(OCC)OC(Cl)C(Cl)(Cl)Cl` (stereo not given), the molecule was classed as inactive. The result for `CCOP(=O)(SC(C)CC)N1CCSC1=O` (stereo not given) reads “inactive”. The result for `CN(C)[C@@H]1C(=O)C(C(N)=O)=C(O)[C@@]2(O)C(=O)C3=C(O)c4c(O)cccc4[C@@](C)(O)[C@H]3[C@H](O)[C@@H]12` reads “inactive”; that for `O=c1ccc(=O)[nH][nH]1`, “inactive”; that for `CCc1cccc(CC)c1N(COC)C(=O)CCl`, “inactive”. The result for `N#CSCSC#N` reads “inactive”. Regarding `CC(C)=CC1C(C(=O)OCN2C(=O)C3=C(CCCC3)C2=O)C1(C)C` (stereo not given), the molecule was classed as inactive. The result for `CON=C(C(=O)OC)c1ccccc1CON=C(C)c1cccc(C(F)(F)F)c1` reads “inactive”; that for `CN1COCN(Cc2cnc(Cl)s2)C1=N[N+](=O)[O-]`, “inactive”; that for `COP(=O)(OC)SCn1c(=O)oc2cc(Cl)cnc21`, “inactive”. The result for `CC[C@H](C)[C@H]1O[C@]2(C=C[C@@H]1C)C[C@@H]1C[C@@H](C/C=C(\C)[C@@H](O[C@H]3C[C@H](OC)[C@@H](O[C@H]4C[C@H](OC)[C@@H](NC)[C@H](C)O4)[C@H](C)O3)[C@@H](C)/C=C/C=C3\CO[C@@H]4[C@H](O)C(C)=C[C@@H](C(=O)O1)[C@]34O)O2` reads “inactive”; that for `CCCCSP(=O)(SCCCC)SCCCC`, “inactive”. Take `C=C(C)[C@H]1Cc2c(ccc3c2O[C@@H]2COc4cc(OC)c(OC)cc4[C@@H]2C3=O)O1`: the call was inactive.

Regarding `CCc1cnc(C2=NC(C)(C(C)C)C(=O)N2)c(C(=O)O)c1` (stereo not given), the molecule was classed as inactive. The result for `O=[N+]([O-])c1cc(C(F)(F)F)c(Cl)c([N+](=O)[O-])c1Nc1ncc(C(F)(F)F)cc1Cl` reads “inactive”. The result for `CCOP(=S)(OCC)SCCSCC` reads “inactive”; that for `COc1cc(OC)nc(Sc2cccc(Cl)c2C(=O)O)n1`, “inactive”. The result for `CC1=NNC(=O)N(/N=C/c2cccnc2)C1` reads “inactive”.

For the molecule `Cc1cc(C2CC2)nc(Nc2ccccc2)n1`, the molecule was called inactive. For the molecule `CCOP(=S)(Oc1cnc(C(C)(C)C)nc1)OC(C)C` (stereo not given), the molecule was called inactive. The result for `C[N+]1(C)CCCCC1` reads “inactive”; that for `CCCCOC(=O)[C@@H](C)Oc1ccc(Oc2ccc(C#N)cc2F)cc1`, “inactive”; that for `CCCOc1nn(C(=O)NS(=O)(=O)c2ccccc2C(=O)OC)c(=O)n1C`, “inactive”. The result for `Nc1c(Cl)cc([N+](=O)[O-])cc1Cl` reads “inactive”; that for `CCCCOC(=O)c1ccccc1C(=O)O`, “inactive”. With `COP(=O)(OC)C(O)C(Cl)(Cl)Cl` (stereo not given), the outcome was inactive. On to `S=C1NCCN1`, for which the call was inactive. The result for `Cc1ccn2nc(S(=O)(=O)Nc3c(F)cccc3F)nc2n1` reads “inactive”; that for `CCOC(=O)CC(SP(=O)(OC)OC)C(=O)OCC` (stereo not given), “inactive”; that for `CC(=NC#N)N(C)Cc1ccc(Cl)nc1`, “inactive”. The result for `CC(C)[C@H](C(=O)O[C@H](C#N)c1cccc(Oc2ccccc2)c1)c1ccc(Cl)cc1` reads “inactive”. The result for `CCOP(=O)(OCC)Oc1cc(C)nc(C(C)C)n1` reads “inactive”; that for `CCC(=NOC/C=C/Cl)C1=C(O)CC(C2CCOCC2)CC1=O` (stereo not given), “inactive”. As for `CCC(CC)Nc1c([N+](=O)[O-])cc(C)c(C)c1[N+](=O)[O-]`, the call was inactive.
